HSF1 inhib: HSF1 inhibitors in luciferase reporter cells, primary screen, cell-based, NIH3T3, luminescence; activity change, negative = inhibition, % at 7.5 µM (by protocol); NIH3T3-HGL HSE-luciferase, MG132-induced, luminescence 8 h; active compounds read low; actives 0.77% (n = 300,000);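 active means more than half of replicate wells show activity change below -50%, luminescence cut by over half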;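 further: luciferase reports HSF-1 transcriptional activity via heat shock element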
GAA850 FXN act: FXN promoter activators, primary screen, cell-based, luciferase luminescence, HEK293 lucGAA850 | HEK293 lucGAA850 FXN promoter luciferase reporter, 24 h; percent of 10 µM SAHA response | activation, % at 6 µM | actives 0.56% (n = 360,000) | AID 540364, 2011;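 active means activation above the average of all compounds screened plus 3 SD, cutoff fixed separately per campaign, cut at about 7.5% in these data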
PG9 binder: binders of HIV-1 gp120 antibody PG9, primary screen, biochemical, TR-FRET; HIV-1 gp120 / PG9 antibody interaction; TR-FRET gp120-PG9 antibody binding; inhibition, % at 6.7 µM; actives 0.43% (n = 360,000); AID 624416, 2012; in the data active means inhibition above about 8.5%
SMARCA2 activ: SMARCA2 (BRM) function activators, primary screen, cell-based, luminescence, high throughput. MG213 cells, MMTV-luciferase reporter, dexamethasone, overnight. activation, % at 9.1 µM. actives 1% (n = 370,000); in the data active means activation above about 7.8%
AI-2 QS modul: Vibrio harveyi AI-2 quorum sensing modulators, primary screen, JMH597 strain, luminescence/OD600 ratio; Vibrio harveyi JMH597 AI-2 luminescence/OD600 ratio, 9 h; active compounds read low; strain lacks LuxN and CqsS sensors; 0 = neutral-control median; actives 0.4% (n = 300,000); AID 2094, 2009; activity change, % at 7.5 µM; in the data active means activity change below about -75%, passing the limit was not always enough;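 further: luminescence divided by OD600 gain over 9 h not by final OD600 alone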
HSP90 refold inh: HSP90 inhibitors, primary screen, cell lysate, luminescence; Heat shock protein HSP 90 (rabbit reticulocyte lysate; luciferase refolding); inhibition, % at 5.6 µM; actives 0.91% (n = 290,000); Rabbit reticulocyte lysate, luciferase refolding luminescence, 3 h;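 active means inhibition above the screen-wide mean plus 3 SD, computed separately per campaign, cut at about 16% in these data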;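 further: inhibitors lower the luminescence because luciferase stays unfolded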
SMARCA2 conf: SMARCA2 (BRM) function activators, confirmation, cell-based, luminescence, triplicate; shares compounds with SMARCA2 activ; AID 652260, 2013; actives 30% (n = 3,500); MG213 cells, MMTV-luciferase with dexamethasone, overnight; MG213 cells expressing E1A, Rb sequestered; DMSO wells 0%, reference activator 100%; activation, % at 9.1 µM;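 active means activation above its plate's cutoff, the mean activation of tested wells plus 3 SD, cut at about 7.9% in these data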
VP16 Luc act: GAL4-VP16 luciferase reporter activation, counter-screen for SMARCA2 (BRM) activator project, cell-based, pG5luc, luminescence, high throughput; shares compounds with SMARCA2 activ; HEK293 GAL4-VP16 pG5luc reporter; scaled: DMSO wells 0%, SAHA wells 100%; actives 41% (n = 3,500); activation, % at 9.1 µM;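 active means activation above the solvent-only control well mean plus 3 SD, averaged across control plates, cut at about 5.2% in these data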
A number is an active result; - = inactive; . = not tested or not shown. Rows were chosen to be rich in hits. Some 3.4% of all compounds tested hit in one or more screens of this group.

SMILES	HSF1 inhib	GAA850 FXN act	PG9 binder	SMARCA2 activ	AI-2 QS modul	HSP90 refold inh	SMARCA2 conf	VP16 Luc act
COC(=O)C1=C(C)N(Cc2ccccc2C(F)(F)F)C(=NCc2ccccc2)NC1c1ccc(Cl)cc1 (configuration not stated)	.	.	-	-	.	.	.	.
O=C(Nc1ccccc1)Nc1ccc2ncoc2c1	-	-	-	13	-	-	-	7.3
COc1cc(SC)ccc1C(=O)Nc1ccc(C)cc1C	-	.	-	8.1	-	-	13	14
Cc1ccc(C(=O)O/N=C(\N)Cc2cccs2)cc1[N+](=O)[O-]	-	-	-	8.2	-	-	-	-
COC(=O)C1CN(Cc2ccc(OC)cc2)CCS(=O)(=O)N1Cc1ccc(Cl)cc1 (configuration not stated)	.	.	.	-	.	.	.	.
O=C1CCC(NC(=O)Cc2ccccc2)C(=O)N1 (configuration not stated)	.	.	-	-	.	.	.	.
COc1ccccc1NC(=O)c1ccc(NS(C)(=O)=O)cc1	-	-	-	-	-	-	.	.
CCN(CC)c1nc2ccccc2n2cnnc12	-	-	-	-	-	-	.	.
Cc1nc2nc(C)c(NS(=O)(=O)c3ccc4c(c3)CCCC4)c(=O)n2[nH]1	-	-	-	8.9	-	-	-	-
COC(=O)c1ccc(CC(=O)c2nc3ccccc3s2)cc1	.	-	-	10	-	-	8.8	6.9
Cc1ccc2nc3c(cc(C(=O)NCC4CCCO4)c(=N)n3C3CCCC3)c(=O)n2c1 (configuration not stated)	-	-	-	8.8	.	-	-	-
CCOC1=C2[C@@H](CN(S(=O)(=O)c3ccc(C)cc3)[C@H]2c2cccc3ccccc23)[C@H]2C(=O)N(C3CCCCC3)C(=O)[C@H]2C1	.	.	-	10	.	.	-	-
CN(Cc1ccco1)C(=O)CCc1nc2sc3c(c2c(=O)[nH]1)CCCC3	-	-	-	8.2	-	-	-	-
O=C(NCCSc1ccccc1)c1ccccc1Cl	-	-	-	8.7	-	-	8.7	8.8
C/C(=N/NC(=O)c1ccc(Br)o1)c1cccc(NC(=O)c2ccc(C)o2)c1	-	-	-	13	-	-	-	-
COc1ccc(OC)c(CNCCNC(=O)c2ccco2)c1	.	.	.	.	.	-	.	.
O=C(CSc1nnc(SCc2cccc3ccccc23)s1)Nc1ccccc1-c1ccccc1	.	.	.	-	.	.	.	.
CC(CN1C(C)CCCC1C)OC(=O)c1ccccc1Cl (configuration not stated)	-	-	-	-	-	-	.	.
CNc1nc(N)c([N+](=O)[O-])c(Nc2cccc(Cl)c2)n1	-	-	-	8.3	-	-	-	-
COc1ccc(NS(=O)(=O)c2ccc(NC(=S)NC(=O)c3cccc(F)c3)cc2)nn1	-	-	-	8.2	-	-	-	-
COc1ccc(NC(C)C(=O)N/N=C/c2ccc([N+](=O)[O-])s2)cc1 (configuration not stated)	-	-	-	-	-	-	.	.
O=c1c2ccccc2sc2ccccc12	.	-	-	8.5	.	.	-	5.9
CCC(=O)Nc1ccc(NC(=O)c2ccccn2)cn1	-	-	-	-	-	-	.	.
COc1cccc(CNC(=O)Cn2c(-c3ccccc3)cc(C(C)=O)c2C)c1OC	.	.	.	-	.	.	.	.
COCCCN1C(=O)C(CC(=O)NC2CCCC2)CC(C(=O)N2CCOCC2)=C1C (configuration not stated)	.	-	-	-	.	.	.	.
SMILES	HSF1 inhib	GAA850 FXN act	PG9 binder	SMARCA2 activ	AI-2 QS modul	HSP90 refold inh	SMARCA2 conf	VP16 Luc act
CC1(C(=O)Nc2cnc3ccccc3c2)CCN1Cc1ccc2ccccc2c1 (configuration not stated)	.	-	-	11.7	.	.	-	-
COC(=O)c1cc(S(=O)(=O)N2CCCC2=O)c(Cl)cc1Cl	-	-	-	8.0	-	-	-	-
O=C(Nc1ccc(-c2nc3cc(Cl)ccc3o2)cc1)C1CCCO1 (configuration not stated)	-	-	-	8.2	-	-	-	10.1
Cc1nc2ccc(-c3nc4ccccc4o3)cc2[nH]1	-	-	-	9.0	-	-	-	13
CCOC(=O)C1(Cc2cccc(OC)c2)CCCN(C(=O)CSC)C1 (configuration not stated)	-	-	-	-	-	-	.	.
NC(=S)NN=Cc1nccc2c(N)cccc12	.	-	-	8.3	.	.	-	-
O=C(Nc1ccncc1)c1ccc2ccccc2c1	-	-	-	-	-	-	.	.
O=C1ON(Cc2ccccc2)C(c2ccccc2)N1c1ccccc1 (configuration not stated)	.	-	-	11	.	.	-	-
CCN(CC)CCN1C(=O)c2cccc3cc(N)cc(c23)C1=O	-	-	-	11.5	-	-	26.1	-
CCC(C(=O)NNC(=O)c1cnccn1)c1ccccc1 (configuration not stated)	-	-	-	8.1	-	-	-	-
O=C(CSc1nnc(-c2ccc(Cl)cc2)n1-c1ccccc1)Nc1ccc2c(c1)OCCO2	.	.	.	-	.	.	.	.
CC(=O)Nc1cccc(/C(C)=N/NC(=O)c2ccc(O)cc2)c1	-	-	-	8.1	-	-	-	-
O=c1c2c(nc3cc(-c4cccc(F)c4)[nH]n13)CCC2	-	-	-	12	-	-	8.0	12
CCc1ccc(-c2cc3c(=O)n(CC(=O)NCCCN4CCC(Cc5ccccc5)CC4)nc(C)n3n2)cc1	-	-	-	10	-	-	-	-
Cc1ccc(C(=O)NCCNC(=O)CN2CCCC2)cc1	-	-	-	-	-	-	.	.
CN(C)CCCNC(=O)c1c(N)[nH]c(C(=O)c2ccc(Br)cc2)c1-c1ccc(Br)cc1	.	.	-	-	.	.	.	.
O=C(CCl)Nc1ccc(C(=O)NCC2COc3ccccc3O2)cc1 (configuration not stated)	.	.	.	-	.	.	.	.
COc1ccc(C=C2C(=O)c3ccccc3C2=O)cc1O	-	-	-	-	-	-	.	.
Cc1ccccc1NC1(C#N)C(=O)Nc2ccccc21 (configuration not stated)	-	-	-	-	-	-	.	.
O=C(c1ccccc1)N1CCC2CCN(CCc3ccccc3)CC21 (configuration not stated)	.	.	-	-	.	.	.	.
C[C@@H]1CCCCO[C@@H](CN(C)Cc2ccc(C(F)(F)F)cc2)[C@@H](C)CN([C@H](C)CO)C(=O)c2cc(N(C)C)ccc2O1	.	-	-	-	.	.	.	.
CN1C(=O)C(C)(C)c2cc(S(=O)(=O)N3CCCC(C(=O)NCc4ccccc4Cl)C3)ccc21 (configuration not stated)	-	-	-	10	-	-	-	-

Screens deposited in PubChem by several laboratories.
